# Screening data (PubChem)
# PAFAH2 inh: PAFAH2 enzyme inhibitors, primary screen, biochemical, fluorescence polarization, human. Platelet-activating factor acetylhydrolase 2, cytoplasmic (Homo sapiens), Q99487. recombinant PAFAH2, FP-rhodamine activity probe. inhibition, % at 3.39 µM. 340,000 compounds, 0.99% hits. AID 492956, 2010;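 active means inhibition above the mean over all tested compounds plus 3 SD, cut at about 30% in these data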;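 further: inhibitors block probe labeling of enzyme so polarization drops; 0% = enzyme with DMSO and 100% = wells lacking PAFAH2 protein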
# PAFAH1B3 inh: PAFAH1B3 enzyme inhibitors, primary screen, biochemical, fluorescence polarization, human; recombinant PAFAH1B3, FP-rhodamine probe; inhibition, % at 3.39 µM; 340,000 compounds, 0.28% hits; AID 492972, 2010;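 active means inhibition above the screen-wide average of all tested compounds plus 3 SD, cut at about 25% in these data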;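 further: 0% = enzyme with DMSO only and 100% = wells lacking PAFAH1B3 protein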
# Target sequence (Q15102 whole entry, looked up): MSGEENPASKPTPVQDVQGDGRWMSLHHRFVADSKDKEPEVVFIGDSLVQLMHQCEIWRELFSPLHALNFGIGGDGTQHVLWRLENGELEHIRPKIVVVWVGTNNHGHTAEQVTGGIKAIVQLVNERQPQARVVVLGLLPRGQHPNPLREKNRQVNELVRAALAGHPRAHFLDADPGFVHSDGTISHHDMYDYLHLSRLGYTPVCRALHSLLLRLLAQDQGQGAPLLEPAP
# DAGLB inh: DAGLB lipase inhibitors, primary screen, biochemical, fluorescence, HTS. Diacylglycerol lipase-beta (Homo sapiens), Q8NCG7. HEK293T DAGLB membrane lysate, EnzChek fluorogenic substrate. inhibition, % at 5.17 µM. 340,000 compounds, 0.059% hits. AID 504411, 2011; in the data active means inhibition above about 34%;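 further: 0% = enzyme with vehicle and 100% = wells lacking enzyme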
# pPAFAH inh: pPAFAH enzyme inhibitors, primary screen, biochemical, fluorescence polarization, human; Platelet-activating factor acetylhydrolase (Homo sapiens), Q13093; recombinant pPAFAH, FP-rhodamine probe fluorescence polarization; inhibition, % at 3.39 µM; 330,000 compounds, 1.5% hits; AID 463082, 2010;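 active means inhibition above the mean inhibition across the screen plus 3 SD, cut at about 25% in these data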;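 further: inhibitors block binding of the rhodamine activity-based probe so polarization drops; 0% = enzyme with DMSO and 100% = wells lacking pPAFAH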
# ATG4B inh: ATG4B protease inhibitors, primary screen, biochemical, fluorescence, uHTS; Cysteine protease ATG4B (Homo sapiens), Q9Y4P1; ATG4B cleavage of LC3-PLA2, NBD-HPC fluorescence, 1 h; inhibition, % at 8.33 µM; 340,000 compounds, 0.51% hits; in the data active means inhibition above about 40%
# PAFAH1B2 FP inh: PAFAH1B2 enzyme inhibitors, primary screen, biochemical, fluorescence polarization, human; Platelet-activating factor acetylhydrolase IB subunit alpha2 (Homo sapiens), P68402; recombinant PAFAH1B2, FP-rhodamine activity probe; inhibition, % at 3.39 µM; 340,000 compounds, 1.2% hits; AID 492953, 2010;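 active means inhibition above the mean of all tested compounds plus 3 SD, cut at about 24% in these data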;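 further: 0% = enzyme with DMSO and 100% = wells lacking PAFAH1B2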
# Target sequence (P68402 whole entry, looked up): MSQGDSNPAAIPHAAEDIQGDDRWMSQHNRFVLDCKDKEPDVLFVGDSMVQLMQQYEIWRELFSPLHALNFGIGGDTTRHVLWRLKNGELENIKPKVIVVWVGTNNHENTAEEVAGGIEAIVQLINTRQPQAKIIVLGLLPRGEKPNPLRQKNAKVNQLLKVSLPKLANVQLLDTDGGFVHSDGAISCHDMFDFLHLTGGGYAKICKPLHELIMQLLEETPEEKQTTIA
# PAFAH1B3 conf FP: PAFAH1B3 enzyme inhibitors, confirmation, biochemical, fluorescence polarization, human; shares compounds with PAFAH1B3 inh; recombinant PAFAH1B3, FP-Rh activity-based probe; inhibition, % at 3.39 µM; 390 compounds, 30% hits;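 active means average inhibition over triplicate runs above the hit cutoff set in the earlier primary screen, cut at about 25% in these data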;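 further: 0% = enzyme with DMSO and 100% = wells lacking PAFAH1B3 protein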
# DAGLB inh conf: DAGLB lipase inhibitors, retest, confirmation, biochemical, fluorescence, HEK293T membranes; AID 504445, 2011; 190 compounds, 73% hits; shares compounds with DAGLB inh; HEK293T DAGLB membrane lysate, EnzChek fluorogenic substrate; inhibition, % at 5.17 µM;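 active means mean inhibition over triplicate wells above a set limit taken from the primary lipase screen, cut at about 34% in these data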;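 further: 0% = DAGLB with DMSO and 100% = wells lacking DAGLB enzyme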
# ATG4B confirm: ATG4B protease inhibitors, retest, confirmation, biochemical, fluorescence, single concentration; shares compounds with ATG4B inh; ATG4B protease fluorescent substrate cleavage assay; inhibition, % at 8.33 µM; 320 compounds, 92% hits; AID 504757, 2011; in the data active means inhibition above about 39%
# PLA2 counter: PLA2 enzyme inhibition, counter-screen for ATG4B inhibitor project, biochemical, single concentration, uHTS hits; shares compounds with ATG4B inh; purified PLA2, NBD-C6-HPC fluorescence, 45 min; inhibition, % at 8.33 µM; 1,600 compounds, 66% hits; AID 588402, 2011; in the data active means inhibition above about 50%
# Target sequence (P04054 whole entry, looked up): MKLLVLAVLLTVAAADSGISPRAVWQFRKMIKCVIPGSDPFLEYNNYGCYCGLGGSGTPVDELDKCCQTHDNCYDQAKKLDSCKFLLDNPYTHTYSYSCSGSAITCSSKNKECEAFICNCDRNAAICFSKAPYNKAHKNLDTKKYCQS
# An asterisk follows results filed as active; nt = no result given; ! = a repeat was not active. This is a sample that favours compounds with a hit; in the whole collection about 3% have one here.
SMILES,PAFAH2 inh,PAFAH1B3 inh,DAGLB inh,pPAFAH inh,ATG4B inh,PAFAH1B2 FP inh,PAFAH1B3 conf FP,others
O=[N+]([O-])c1cc(CN2CCOCC2)c2cccnc2c1O,nt,nt,nt,nt,1,nt,nt,
O=c1c2cccc3c2c(nn1CN1CCOCC1)-c1ccccc1-3,7,26*,0,4,-18,8,36*,
CCCCn1c(NC(=O)c2ccc(Br)o2)c(S(=O)(=O)c2ccccc2)c2nc3ccccc3nc21,17,50*,5,-1,2,22,9,
OCCNc1nc(-c2ccccc2)nc2c1oc1ccccc12,5,3,-2,-4,-9,-2,nt,
O=c1[nH]c(Nc2ccccc2)cc2ccccc12,2,31*,-10,-6,40,8,18,ATG4B confirm=75*;PLA2 counter=-6
CC(=O)N(/N=C1\Sc2ccccc2C1=O)c1ccccc1C,4,41*,7,-3,-5,5,54*,
C=CCN1C(=O)C2C(C(=O)NC3CCCC3)C3(C)C=CC2(O3)C1C(=O)NC1CCCC1 (stereo not drawn),7,2,1,5,-4,4,nt,
CCc1cc(/C(Cc2csc(C)n2)=N/O)c(O)cc1O,8,29*,-1,8,2,13,23,
O=C1CC(c2ccccc2)CN1C(=O)c1cccnc1 (stereo not drawn),-2,0,2,2,2,3,nt,
O=C(C1=C(c2ccccc2)C(=O)c2ccccc2C1=O)c1ccccc1,8,58*,5,nt,45*,11,26*,PLA2 counter=51*
CCN(c1ccccc1)S(=O)(=O)c1ccc(N2CCN(c3ccccc3O)CC2)nc1,2,0,-1,11,-50,9,nt,
O=C1C(Nc2ccc(O)cc2)=C/C(=N/S(=O)(=O)c2cccs2)c2ccccc21,35*,64*,37*,nt,29,29*,nt,DAGLB inh conf=44*
O=S(=O)(Nc1nc2ccccc2nc1NCCO)c1cccc(Cl)c1,4,26*,6,10,-8,9,10,
COc1ccc(CNC(=O)N2CCN(c3ccccc3OC)CC2)cc1,-2,9,5,1,-2,4,nt,
Cc1ccc(/C=C2/C(=O)c3ccc(C(=O)O)cc3C2=O)o1,16,26*,0,nt,19,14,17,
CCOc1ccc(-n2c(SCC(=O)c3c(N)n(C)c(=O)n(C)c3=O)nnc2-c2cccnc2)cc1,-9,-3,1,1,-3,-1,nt,
Cc1c(Cc2ccccc2)c(=O)oc2cc(OC(C)C(=O)NCC3CCC(C(=O)O)CC3)c(Cl)cc12 (stereo not drawn),8,4,-1,6,-15,-7,nt,
O=[N+]([O-])c1ccc(N/N=C/c2c[nH]c3ccccc23)c(S(=O)(=O)Nc2ccc(Cl)cc2)c1,27,30*,-3,1,42*,15,16,PLA2 counter=53*
C[C@@H]1CCCCO[C@@H](CN(C)C(=O)Cc2ccccc2)[C@@H](C)CN([C@H](C)CO)C(=O)c2cc(NC(=O)C3CCCCC3)ccc2O1,nt,nt,-3,nt,nt,nt,nt,
COc1ccc(C(=O)c2nccc3cc(OC)c(OC)cc23)cc1OC,12,57*,-3,5,1,10,8,
O=C(CNC(c1ccccc1)c1ccccc1)Nc1ccccc1-c1ccccc1,-4,4,-18,-6,24,-1,nt,
CC1OC(CC(=O)O)CC2=C1C(=O)c1c(O)cccc1C2=O (stereo not drawn),14,53*,-2,nt,8,13,22,
Cc1ccc(Cl)cc1NC1=C/C(=N\S(=O)(=O)c2cccs2)c2ccccc2C1=O,31*,58*,43*,25*,-1,28*!,nt,DAGLB inh conf=46*
c1ccc(CCNc2nc(-c3ccncc3)nc3ccccc23)cc1,nt,nt,nt,-6,-2,nt,nt,
Cc1ccc(C(C)C)c(OCC(O)CNC2CCCC2)c1 (stereo not drawn),2,13,-1,1,0,4,nt,
SMILES,PAFAH2 inh,PAFAH1B3 inh,DAGLB inh,pPAFAH inh,ATG4B inh,PAFAH1B2 FP inh,PAFAH1B3 conf FP,others
CC1CCCC(NC(=O)Cc2ccc(Br)cc2)C1C (stereo not drawn),-4,3,-1,9,10,-1,nt,
Cc1cnc(CNC(=O)CC2C(=O)NCCN2Cc2cccc(F)c2F)cn1 (stereo not drawn),4,7,-1,-2,12,0,nt,
C/C(=N/Nc1ccc([N+](=O)[O-])cc1)c1c[nH]c2ccccc12,3,36*,27,nt,46*,10,16,PLA2 counter=50
Oc1ccccc1/C=N/n1c(COc2ccccc2)n[nH]c1=S,3,43*,5,0,-2,10,5,
CN(Cc1ccccc1)C(=O)c1ccco1,0,0,-1,-3,-30,2,nt,
O=C1Nc2c(Cl)cc(Cl)cc2C1=O,13,43*,-3,nt,15,16,23,
COc1ccc(C(CNC(=O)CN(C)S(=O)(=O)c2ccc(C)cc2)N2CCCC2)cc1 (stereo not drawn),1,6,1,2,5,6,nt,
COc1ccc(NC(=O)Cc2ccsc2)c(OC)c1,-2,8,0,7,-10,6,nt,
CC(=O)N(/N=C1\Sc2ccccc2C1=O)c1ccccc1,11,44*,1,nt,-4,13,62*,
COc1cc(-c2nc3c4ccccc4nc(=S)n3[nH]2)cc(OC)c1OC,-2,30*,0,6,-2,5,25,
CCOc1ccc(-c2csc(/C(C#N)=C\c3ccc(O)c([N+](=O)[O-])c3)n2)cc1,19,35*,21,21,9,14,22,
Cc1ccccc1NC(=O)c1c(C)[nH]c(=S)c(C#N)c1-c1ccc(Cl)cc1,nt,nt,nt,5,2,nt,nt,
